{"source": "PubChem BioAssay AID720541", "about": "(National Center for Advancing Translational Sciences (NCATS), 2013)", "note": "About 420 (32%) of roughly 1,300 compounds were called active. Roughly 32% stayed inconclusive and do not appear here. Calls follow the shape of the dose curve; as a rule, active = well fitted inhibition curve with a large enough effect; inconclusive = small, poorly fitted or top-dose-only effect; inactive = no such curve, though single readings can be large or run the other way. Some of the results follow. Potency is read from the fitted curve at half-maximal effect."}
{"biological_target": "C-terminal-binding protein 1 (Homo sapiens) (UniProt Q13363)", "test": "qHTS for Inhibitors of the Phosphatase Activity of Eya2: Carboxyl-terminal binding protein (CtBP) Counterscreen for Cherry-picked Compounds; also: nearly all actives have a fitted effect of over 65% in size", "settings": "purified protein-protein binding, AlphaScreen, 3 h; series mostly up to 46.1 µM", "procedure,_shortened": "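Cherry-picked compounds (final 2.5 nM–46 uM) were incubated 2 h at RT with 25 nM CtBP-6xHIS and 25 nM GST-E1A. Alpha beads (20 ug/mL) were then added for 1 h, light-protected; DMSO and E1A peptide inhibitor wells set the normalization.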"}
{"smiles": "O=C(NC1CCCCC1)N1CCN(C2CCCCC2)CC1", "Potency": "inactive"}
{"smiles": "Oc1c(C(c2ccc(Cl)cc2)N2CCCC2)cc(Cl)c2cccnc12", "note": "(stereo not given)", "Potency": "4.78 µM (active)"}
{"smiles": "COc1ccc(Cc2nc3c4c(ncn3n2)Oc2ccc3ccccc3c2C4c2ccc(OC)c(OC)c2)cc1", "note": "(stereo not given)", "Potency": "inactive"}
{"smiles": "O=S(=O)(NCCSCc1ccc(Cl)c(Cl)c1)c1ccc2c(c1)OCCO2", "Potency": "inactive"}
{"smiles": "CCOC(=O)C1CCCN(C2=C(NS(=O)(=O)c3ccc(Br)cc3)C(=O)c3ccccc3C2=O)C1", "note": "(stereo not given)", "Potency": "12 µM (active)"}
{"smiles": "NC(=O)c1nn2c(C(F)(F)F)cc(-c3ccccc3)nc2c1Br", "Potency": "10.7 µM (active)"}
{"smiles": "O=C1N=c2ccccc2=C1c1sc(Nc2cccc(O)c2)nc1O", "Potency": "inactive"}
{"smiles": "COc1cc(N(C)C)c(OC)cc1/C=C1\\C=Cc2ccccc21", "Potency": "5.36 µM (active)"}
{"smiles": "O=C(CC1(O)C(=O)Nc2ccccc21)c1ccccc1", "note": "(stereo not given)", "Potency": "inactive"}
{"smiles": "O=C1c2ccccc2C(=O)c2c(Nc3ccc(CCO)cc3)ccc(O)c21", "Potency": "6.01 µM (active)"}
{"smiles": "Cc1cc(C(=O)c2ccccc2)cc(C)c1O", "Potency": "inactive"}
{"smiles": "COc1ccc(N)cc1-n1c(C)ccc1C", "Potency": "inactive"}
{"smiles": "COCCn1c(C)cc(C(=O)COC(=O)c2ccccc2Br)c1C", "Potency": "inactive"}
{"smiles": "CC(C(=O)c1ccc(Br)cc1)[n+]1cccc2ccccc21", "note": "(stereo not given)", "Potency": "inactive"}
{"smiles": "COc1ccccc1CNC(=O)c1ccc2c(=O)n(CCCN3CCCC3=O)c(=S)[nH]c2c1", "Potency": "inactive"}
{"smiles": "CCc1cnc2ccccc2c1/C=C/c1ccc(N(C)C)cc1", "Potency": "10.7 µM (active)"}
{"smiles": "O=S(=O)(c1ccccc1)[C@@]1(c2ccccc2)C[C@@H]2ON=C(c3cccc(-c4ccccc4)c3)[C@@H]2C1", "Potency": "inactive"}
{"smiles": "Nc1ccc(O)cc1", "Potency": "12 µM (active)"}
{"smiles": "CNc1cccc2c1C(=O)c1ccccc1C2=O", "Potency": "2.39 µM (active)"}
{"smiles": "Cn1c(=O)n(Cc2ccccc2)c(=O)c2c1nc(NCC1CCCO1)n2Cc1ccccc1", "note": "(stereo not given)", "Potency": "inactive"}
{"smiles": "COc1ccc(C2CC(c3ccccc3OC(=O)/C=C/c3ccccc3)=NN2C(C)=O)cc1", "note": "(stereo not given)", "Potency": "1.69 µM (active)"}
{"smiles": "Cc1ccc(C(=O)N2CCN(c3ccc(NC(=S)NC(=O)c4cccs4)cc3)CC2)cc1", "Potency": "inactive"}
{"smiles": "COc1ccc(N2CCN(C(=O)CCC(=O)N3CC(C)Oc4ccc(C)cc43)CC2)cc1", "note": "(stereo not given)", "Potency": "inactive"}
{"smiles": "CC(=O)Oc1ccc(C(=O)Nc2cc(NC(=O)c3ccc(OC(C)=O)cc3)cc(C(=O)NC(C)(C)C)c2)cc1", "Potency": "15.1 µM (active)"}
{"smiles": "O=C(c1cccs1)N1CCC(c2nc3c(nnn3Cc3cccc(Cl)c3)c(=O)[nH]2)CC1", "Potency": "12 µM (active)"}
{"smiles": "CC(=O)Nc1ccc(S(=O)(=O)O)c2cc(S(=O)(=O)O)c(N=Nc3ccc(N=Nc4ccc(S(=O)(=O)O)cc4)c4ccc(S(=O)(=O)O)cc34)c(O)c12", "Potency": "1.69 µM (active)"}
{"smiles": "COc1ccccc1OCC(=O)Nc1ccc(C(=O)Nc2ccccc2C(=O)O)cc1", "Potency": "16.9 µM (active)"}
{"smiles": "CCc1cc2c(=O)[nH]c(-c3ccccn3)nc2s1", "Potency": "1.9 µM (active)"}
{"smiles": "NC(=O)C1CCN(c2oc(-c3cccs3)nc2S(=O)(=O)c2ccc(Br)cc2)CC1", "Potency": "inactive"}
{"smiles": "CS(=O)(=O)c1ccc(C(=O)Nc2nc(-c3ccco3)c(-c3ccco3)s2)cc1", "Potency": "13.5 µM (active)"}
{"smiles": "CN(C)S(=O)(=O)n1cnc2ccccc21", "Potency": "inactive"}
{"smiles": "Cc1ccc(Nc2nc(-c3cccnc3)nc3ccccc23)cc1", "Potency": "inactive"}
{"smiles": "CNC(=O)c1cc2c(cn1)[nH]c1ccccc12", "Potency": "inactive"}
{"smiles": "O=C(CSc1ccc2c(c1)OCCO2)Nc1ccc2c(c1)OCO2", "Potency": "inactive"}
{"smiles": "Cc1nc2ncccn2c1-c1csc(Nc2ccccc2)n1", "Potency": "2.39 µM (active)"}
{"smiles": "COc1ccccc1NC(=O)c1ccc(NC(=O)Cc2n[nH]c(=O)c3ccccc23)cc1", "Potency": "inactive"}
{"smiles": "Cc1cc(C(=O)O)ccc1-n1c(C)cc(C=C2C(=O)c3ccccc3C2=O)c1C", "Potency": "inactive"}
{"smiles": "COc1ccc(N(CC(=O)N2CCCCC2)S(=O)(=O)c2c(C)nn(C)c2C)cc1", "Potency": "inactive"}
{"smiles": "CC(=O)c1ccc(OC(=O)/C=C/c2ccccc2)cc1", "Potency": "0.536 µM (active)"}
{"smiles": "Cn1c(=O)cc2c3c(c(N4CCCCC4)ccc31)C(=O)c1ccccc1-2", "Potency": "3.79 µM (active)"}
{"smiles": "CCOc1ccc(Nc2cc3n(c(=O)n2)CCc2cc(OC)c(OC)cc2-3)cc1", "Potency": "5.36 µM (active)"}
{"smiles": "CCOc1ccccc1C(=O)OCC(=O)Nc1nnc(-c2ccccc2)o1", "Potency": "13.5 µM (active)"}
{"smiles": "COc1ccc(NC(=O)c2[nH]c(C)c(C(C)=O)c2C)cc1Cl", "Potency": "inactive"}
{"smiles": "CCC(=O)NC(c1ccc(OC)c(OC)c1)c1cc(Cl)c2cccnc2c1O", "note": "(stereo not given)", "Potency": "1.69 µM (active)"}
{"smiles": "COc1ccc2nc(NC(=S)NC(=O)c3ccco3)sc2c1", "Potency": "inactive"}
{"smiles": "CC(C)n1ncc2c(C(=O)N3CCN(Cc4ccc(Br)s4)CC3)cc(C3CC3)nc21", "Potency": "inactive"}
{"smiles": "COC(=O)c1c(C)[nH]c(C(=O)C(C)OC(=O)C2CC(=O)N(c3ccc(C)cc3)C2)c1C", "note": "(stereo not given)", "Potency": "inactive"}
{"smiles": "CN(C)c1ccc(N=Nc2ccnc3ccccc23)cc1", "Potency": "2.13 µM (active)"}
{"smiles": "Oc1c(Cl)cc(CN2CCOCC2)c2cccnc12", "Potency": "0.601 µM (active)"}
{"smiles": "Cc1cnc2ccc(I)cc2c1/C=C/c1ccc(N(C)C)cc1", "Potency": "10.7 µM (active)"}
{"smiles": "COc1ccc(N(CC(=O)Nc2cccc(C(C)=O)c2)S(=O)(=O)c2ccc(NC(C)=O)cc2)cc1", "Potency": "inactive"}
{"smiles": "CC1(C)CC2CC(C)(CN2/C=N/c2sc3c(c2C#N)CC(C)(C)NC3(C)C)C1", "note": "(stereo not given)", "Potency": "inactive"}
{"smiles": "COC(=O)c1ccc(NC(=O)c2ccc3c(c2)C(=O)N(Cc2cccnc2)C3=O)cc1", "Potency": "inactive"}
{"smiles": "O=C(O)CCc1c2ccc(=O)c(O)c-2oc2c(O)c(O)ccc12", "Potency": "16.9 µM (active)"}
{"smiles": "COc1ccc(S(=O)(=O)c2c(O)c3ccc(C(=O)Nc4ccccc4F)cc3[nH]c2=O)cc1", "Potency": "0.757 µM (active)"}
{"smiles": "O=S(=O)(c1ccc(Cl)s1)N1CCc2ccccc2C1", "Potency": "inactive"}
{"smiles": "O=C(Cn1c(S(=O)(=O)Cc2ccccc2)nc2ccccc21)N1CCCCC1", "Potency": "inactive"}
{"smiles": "Cc1ccc(Nc2nnc(SCC(=O)c3c(N)n(C4CC4)c(=O)[nH]c3=O)s2)cc1C", "Potency": "inactive"}
{"smiles": "COc1cccc(NC(=O)c2ccc3c(c2)CCN3S(C)(=O)=O)c1", "Potency": "inactive"}
{"smiles": "CN(C)CCNc1ccc2nnn3c4ccc(O)cc4c(=O)c1c23", "Potency": "1.2 µM (active)"}
{"smiles": "O=C1C(NS(=O)(=O)c2ccc(Br)cc2)=C(N2CCCCC2)C(=O)c2ccccc21", "Potency": "13.5 µM (active)"}
{"smiles": "Cc1ccc(C(=O)Nc2cccc(-c3nc4ncccc4o3)c2)cc1", "Potency": "inactive"}
{"smiles": "CN(C)c1ccc2nc3ccc(=[N+](C)C)cc-3sc2c1", "Potency": "inactive"}
{"smiles": "CC(=O)Nc1ccc(OC(=O)c2cc3cc(Br)ccc3oc2=O)cc1", "Potency": "6.75 µM (active)"}
{"smiles": "O=c1c2ccccc2c(C=Nc2cccc(S(=O)(=O)NC3=NCCCCC3)c2)c(O)n1Cc1ccccc1", "Potency": "inactive"}
{"smiles": "O=C(CSc1ccc2nnc(-c3ccccn3)n2n1)Nc1ccccc1", "Potency": "10.7 µM (active)"}
{"smiles": "COc1ccc(-c2csc(Nc3ccc(S(N)(=O)=O)cc3)n2)cc1OC", "Potency": "15.1 µM (active)"}
{"smiles": "O=C(COC(=O)c1cc(S(=O)(=O)N2CCOCC2)ccc1O)Nc1ccc2c(c1)OCO2", "Potency": "inactive"}
{"smiles": "CCOc1cc(C=NNC(=O)c2cccc(S(=O)(=O)N3CCCC3)c2)ccc1O", "Potency": "7.57 µM (active)"}
{"smiles": "Cc1cc2oc(C(=O)N3CCN(Cc4ccccc4)CC3)c(C)c2cc1C", "Potency": "inactive"}
{"smiles": "O=C(Oc1ccc(=O)n(-c2ccccc2)n1)c1ccc(F)cc1", "Potency": "inactive"}
{"smiles": "Cn1cc(SCC(=O)Nc2ccc3c(c2)OCCO3)c2ccccc21", "Potency": "inactive"}
{"smiles": "CCN(CC)c1ccc(NC(=S)NC(=O)c2cccs2)cc1", "Potency": "10.7 µM (active)"}
{"smiles": "Nc1nc2c(c(=O)[nH]1)C(c1ccccc1)C1=C(N2)c2ccccc2C1=O", "note": "(stereo not given)", "Potency": "1.69 µM (active)"}
{"smiles": "O=C(O)c1ccc2c(c1)C(=O)N(c1cccc(-c3nc4ccccc4s3)c1)C2=O", "Potency": "inactive"}
{"smiles": "COc1ccc(-n2c(CN3CCN(c4ccccc4OC)CC3)nc3ccc([N+](=O)[O-])cc3c2=O)c(OC)c1", "Potency": "inactive"}
{"smiles": "O=C(Nc1ccccc1)c1ccc2nc(-c3ccco3)c(-c3ccco3)nc2c1", "Potency": "13.5 µM (active)"}
{"smiles": "COC1=C(Nc2ccc(OC)cc2)C(=O)c2ccccc2C1=O", "Potency": "6.75 µM (active)"}
{"smiles": "CC1(C)CC(=O)C(C2C3=C(CC(C)(C)CC3=O)Oc3c(Br)cc(Br)cc32)=C(O)C1", "note": "(stereo not given)", "Potency": "4.78 µM (active)"}
{"smiles": "O=C(Oc1ccc(C(=S)N2CCOCC2)cc1)c1ccccc1", "Potency": "inactive"}
{"smiles": "CN(C)S(=O)(=O)c1cccc(NC(=O)COc2ccccc2C(=O)Nc2ccccc2)c1", "Potency": "10.7 µM (active)"}
{"smiles": "CC1=C(C(=O)OC(C)C)C(c2ccc(N(C)C)cc2)C2=C(CC(C)(C)CC2=O)N1", "note": "(stereo not given)", "Potency": "inactive"}
{"smiles": "O=C(Nc1ccc(F)cc1)c1ccc2[nH]c(=O)c(=O)[nH]c2c1", "Potency": "1.9 µM (active)"}
{"smiles": "COc1cc(NC(=O)CSc2ccc(-c3ccccn3)nn2)cc(OC)c1", "Potency": "1.9 µM (active)"}
{"smiles": "COC(=O)c1ccc(C23CC4(C2)[C@H](CN(CC2CCCCC2)[C@@H]4c2ccccc2)C3c2ccc(Cl)nc2)cc1", "note": "(stereo not given in full)", "Potency": "inactive"}
{"smiles": "O=C(COc1ccccc1)Nc1nnc(-c2ccco2)o1", "Potency": "16.9 µM (active)"}
{"smiles": "CN(C)c1ccc(C=C2C=Cc3ccccc32)cc1", "Potency": "7.57 µM (active)"}
{"smiles": "O=C(O)c1ccccc1-c1ccccc1C(=O)Nc1ccc2c(c1)[nH]c(=O)c1ccccc12", "Potency": "7.57 µM (active)"}
{"smiles": "CC(=O)N1CCN(/[N+]([O-])=N/Oc2ccc([N+](=O)[O-])cc2[N+](=O)[O-])CC1", "Potency": "inactive"}
{"smiles": "Cc1c(CCC(=O)NCCCCCC(=O)O)c(=O)oc2cc3occ(-c4ccccc4)c3cc12", "Potency": "8.49 µM (active)"}
{"smiles": "CCC(=O)NC(c1cccs1)c1cc(Cl)c2cccnc2c1O", "note": "(stereo not given)", "Potency": "1.69 µM (active)"}
{"smiles": "COc1ccccc1NC(=O)NCCN1CCN(C(=O)Nc2ccccc2OC)CC1", "Potency": "inactive"}
{"smiles": "Cc1cccc(C)c1Nc1c(-c2ccccn2)nc2ccccn12", "Potency": "7.57 µM (active)"}
{"smiles": "N#Cc1c(N)n(-c2ccc(C(=O)O)cc2)c2nc3ccccc3nc12", "Potency": "12 µM (active)"}
{"smiles": "COc1ccc(Nc2nnc(-c3ccc(C(N)=O)cc3)c3ccccc23)cc1", "Potency": "4.78 µM (active)"}
